Measurements reported in PubChem BioAssay (NCATS).
Results filed as inconclusive are left out. Unless noted, calls come from the whole dose curve; as a rule, active = well fitted curve in either direction with a large enough effect (not every such curve was filed as active); inconclusive = small, poorly fitted or top-dose-only effect, or another doubt; inactive = flat fitted curve, though single readings scatter.

Columns and labels:
[1] = AP1 Signaling Pathway (AID 357); conditions: ME-180 AP-1-bla reporter, EGF-induced, beta-lactamase ratio, 5 h; at 17.2 µM (top of the series) unless noted;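 note: ME-180 reporter cells stimulated with EGF at its EC50 level; % is set by controls: 0 for no effect and ±100 for the full control effect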
In short: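 A ratiometric CCF4 readout (405 nm excitation; 460 and 530 nm emission) quantified AP-1-driven beta-lactamase in ME-180 cells after 5 h with compound and EC50 EGF; AC50 values were derived for activators and inhibitors.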

[2] = NFAT Signaling Pathway (AID 444); conditions: Jurkat NFAT-bla M1, carbachol, beta-lactamase ratio, 5 h; at 17.2 µM (top of the series) unless noted;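 note: carbachol stimulus at about its EC50 of 1 µM final; % is set by controls: 0 for no effect and ±100 for the full control effect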
In short: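 Read-out: CCF4 FRET ratio (460 nm/530 nm) after 1 h RT dye loading, used for %activity and AC50 from titration series. Cells: Jurkat NFAT-β-lactamase/M1 line, treated with compound plus 1 uM carbachol for 5 h, 37 °C.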

[3] = Stat Signaling Pathway (AID 446); conditions: ME-180 SIE beta-lactamase reporter, IL-6 stimulated, 5 h; at 17.2 µM (top of the series) unless noted;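 note: ME-180 cervical cancer cells given 40 pM IL-6 alongside compound; SIE-controlled beta-lactamase reporter measured as 460/530 nm FRET emission ratio; % is set by controls: 0 for no effect and ±100 for the full control effect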
In short: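 ME-180 SIE-bla cells; overnight plating; cpd + IL-6 40 pM, 5 h, 37 C; LiveBLAzer 2.5 h RT; 460/530 nm emission ratio. Normalized to 300 pM IL-6 and 125 nM JAK inhibitor controls.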

[4] = target: Glucocorticoid receptor (Homo sapiens) (UniProt P04150); experiment: GR-GFP Redistribution (AID 450;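 active = compounds whose dose series gives a full or clear partial fitted curve of increased nuclear translocation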; note: potency is the fitted concentration of half-maximal effect)
Glucocorticoid receptor (Homo sapiens), sequence (P04150 whole entry, looked up): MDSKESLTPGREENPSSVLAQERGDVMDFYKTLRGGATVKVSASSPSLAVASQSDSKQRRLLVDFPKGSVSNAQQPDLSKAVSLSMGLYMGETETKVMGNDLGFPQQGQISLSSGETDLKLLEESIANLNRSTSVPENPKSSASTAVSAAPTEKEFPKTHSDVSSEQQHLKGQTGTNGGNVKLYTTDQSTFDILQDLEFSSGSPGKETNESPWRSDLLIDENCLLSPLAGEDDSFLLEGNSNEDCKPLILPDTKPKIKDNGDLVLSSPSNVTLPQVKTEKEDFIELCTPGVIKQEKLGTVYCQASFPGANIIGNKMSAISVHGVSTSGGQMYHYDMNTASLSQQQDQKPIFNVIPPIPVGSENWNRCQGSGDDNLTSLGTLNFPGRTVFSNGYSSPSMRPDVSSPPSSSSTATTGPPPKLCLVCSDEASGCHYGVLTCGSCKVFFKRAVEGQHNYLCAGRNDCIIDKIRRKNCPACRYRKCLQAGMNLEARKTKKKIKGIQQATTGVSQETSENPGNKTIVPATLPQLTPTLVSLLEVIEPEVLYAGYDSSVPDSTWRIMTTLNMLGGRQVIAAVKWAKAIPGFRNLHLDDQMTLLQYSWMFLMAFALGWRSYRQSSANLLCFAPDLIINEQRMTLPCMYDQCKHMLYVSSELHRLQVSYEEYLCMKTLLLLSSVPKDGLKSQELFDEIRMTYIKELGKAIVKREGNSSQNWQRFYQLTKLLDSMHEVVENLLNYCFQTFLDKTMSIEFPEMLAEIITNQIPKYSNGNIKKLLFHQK

COc1cc(=O)n2c(-c3ccccc3)csc2n1
inactive: activity change, negative = inhibition [1] 6.57% | activity change, negative = inhibition [2] 0.0134% | activity, negative = inhibition [3] 8.66% | Potency [4] > 20.6 µM

Cc1nn(C)cc1/C=N/O
inactive: activity change, negative = inhibition [1] 10.9% | activity change, negative = inhibition [2] -0.64% | activity, negative = inhibition [3] 4.83% | Potency [4] > 20.6 µM

CCCCn1c2nc3ccccc3nc2c2c(=O)n(CC(C)C)cnc21
inactive: activity change, negative = inhibition [1] -1.88% | activity change, negative = inhibition [2] -20.4% | activity, negative = inhibition [3] -6.11% | Potency [4] > 20.6 µM

CC(C)Oc1ccc(Cc2c(O)nc(NCCCN(C)C)[nH]c2=O)cc1
inactive: activity change, negative = inhibition [1] 9.78% | activity change, negative = inhibition [2] 3.21% | activity, negative = inhibition [3] 4.27% | Potency [4] > 20.6 µM

CCOC(=O)CCNc1n[nH]c(=O)[nH]c1=O
inactive: activity change, negative = inhibition [1] 7.71% | activity change, negative = inhibition [2] 7.29% | activity, negative = inhibition [3] -2.32% | Potency [4] > 20.6 µM

CCOC(=O)c1c(C)n(C)c2ccc(OC)c(NC(=O)CN3CCC4(CC3)OCCO4)c12
inactive: activity change, negative = inhibition [1] -3.92% | activity change, negative = inhibition [2] 1.31% | activity, negative = inhibition [3] 3.03% | Potency [4] > 20.6 µM

CCOC(=O)C1CCN(c2ncnc3c2cnn3-c2ccc(Cl)cc2)CC1
inactive: activity change, negative = inhibition [1] 0.357% | activity change, negative = inhibition [2] -16.1% | activity, negative = inhibition [3] 4.03% | Potency [4] > 20.6 µM

Clc1ccc(COc2ccccn2)c(Cl)c1
inactive: activity change, negative = inhibition [1] 10% | activity change, negative = inhibition [2] -8.68% | activity, negative = inhibition [3] 15.3% | Potency [4] > 20.6 µM

CC1(C)CC(=O)C2=C(C1)OC(N)=C(C#N)C21C(=O)N(CN2CCOCC2)c2ccccc21 (stereo not given)
inactive: activity change, negative = inhibition [1] 15.6% | activity change, negative = inhibition [2] 1.95% | activity, negative = inhibition [3] 5.03% | Potency [4] > 20.6 µM

N=c1ncn(CC(O)CN2CCOCC2)c2nc(N3CCOCC3)[nH]c12 (stereo not given)
inactive: activity change, negative = inhibition [1] 6.34% | activity change, negative = inhibition [2] -3.22% | activity, negative = inhibition [3] 13.6% | Potency [4] > 20.6 µM

COCCNc1oc(-c2ccc(Cl)cc2)nc1C#N
inactive: activity change, negative = inhibition [1] -8.7% | activity change, negative = inhibition [2] -6.46% | activity, negative = inhibition [3] -5.03% | Potency [4] > 20.6 µM

O=C(C(c1ccccc1)N1CCOCC1)N1CCOCC1 (stereo not given)
inactive: activity change, negative = inhibition [1] 27.9% | activity change, negative = inhibition [2] 7.74% | activity, negative = inhibition [3] 13.8% | Potency [4] > 20.6 µM

O=C(Oc1ccccc1N1C(=O)CCC1=O)c1ccco1
inactive: activity change, negative = inhibition [1] 11.4% | activity change, negative = inhibition [2] 8.69% | activity, negative = inhibition [3] 1.19% | Potency [4] > 20.6 µM

CSC1=C(C#N)C(c2ccc(C)s2)CC(=O)N1 (stereo not given)
inactive: activity change, negative = inhibition [1] -7.45% | activity change, negative = inhibition [2] -2.53% | activity, negative = inhibition [3] 7.78% | Potency [4] > 20.6 µM

Cc1ccc(C2/C(=C(/O)c3ccc(OC(C)C)cc3)C(=O)C(=O)N2CCN2CCOCC2)cc1 (stereo not given)
inactive: activity change, negative = inhibition [1] 0.482% | activity change, negative = inhibition [2] 10.1% | activity, negative = inhibition [3] -12.8% | Potency [4] > 20.6 µM

CCOC(=O)c1cnn2c1[nH]c(=O)c1ccccc12
inactive: activity change, negative = inhibition [1] -8.34% | activity change, negative = inhibition [2] 9.32% | activity, negative = inhibition [3] 9.94% | Potency [4] > 20.6 µM

COc1ccc2c(c1)nc(N)n2Cc1ccccc1
inactive: activity change, negative = inhibition [1] -1.6% | activity change, negative = inhibition [2] -9.42% | activity, negative = inhibition [3] -3.55% | Potency [4] > 20.6 µM

COC(=O)c1ccc(CSc2nc(N3CCOCC3)c3c(c2C#N)CC(C)(C)OC3)o1
inactive: activity change, negative = inhibition [1] -9.04% | activity change, negative = inhibition [2] -8.92% | activity, negative = inhibition [3] 20% | Potency [4] > 20.6 µM

COc1ccc(/C(O)=C2/C(=O)C(=O)N(CCN3CCOCC3)C2c2ccccn2)cc1 (stereo not given)
inactive: activity change, negative = inhibition [1] 7.11% | activity change, negative = inhibition [2] 6.7% | activity, negative = inhibition [3] 0.702% | Potency [4] > 20.6 µM

COc1ccc(C(=O)Nc2ccccc2N2CCOCC2)cc1Br
inactive: activity change, negative = inhibition [1] -21.1% | activity change, negative = inhibition [2] 9.59% | activity, negative = inhibition [3] -8.26% | Potency [4] > 20.6 µM

Cc1ccccc1N1C(=O)C2ON(c3ccccc3)C(c3ccncc3)C2C1=O (stereo not given)
inactive: activity change, negative = inhibition [1] 5.78% | activity change, negative = inhibition [2] 18.5% | activity, negative = inhibition [3] 1.29% | Potency [4] > 20.6 µM

C=CCc1cccc(/C=N/n2cnnc2)c1O
inactive: activity change, negative = inhibition [1] -1.43% | activity change, negative = inhibition [2] -2.18% | activity, negative = inhibition [3] 7.8% | Potency [4] > 20.6 µM

Cc1cccc2c1NC(C)CC2C (stereo not given)
inactive: activity change, negative = inhibition [1] 9.08% | activity change, negative = inhibition [2] 11.8% | activity, negative = inhibition [3] 13.3% | Potency [4] > 20.6 µM

CCOc1cccc(-c2nnc3sc(-c4ccc(C)cc4)nn23)c1
inactive: activity change, negative = inhibition [1] 18.5% | activity change, negative = inhibition [2] -19.6% | activity, negative = inhibition [3] 24.1% | Potency [4] > 20.6 µM

CCOC(=O)N1CCN(C(=O)c2cn(CC)c3cc(N4CCN(C)CC4)c(F)cc3c2=O)CC1
inactive: activity change, negative = inhibition [1] 8.43% | activity change, negative = inhibition [2] 7.68% | activity, negative = inhibition [3] 0.507% | Potency [4] > 20.6 µM
